Assay [1] is described as follows: qHTS to identify inhibitors of the type 1 interferon - major histocompatibility complex class I in skeletal muscle: primary screen against the NCATS LOPAC collection (AID 1347405).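 Also: lytic HiBiT luminescence reporting HLA-B protein level.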 Also: potency is read from the fitted curve at half-maximal effect. As to activity change, negative = inhibition: % is scaled to controls: 0 for no effect and ±100 for the full control effect. Put shortly:
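After 24 h at 37 C with compounds (7-point, 1:4.3 dilutions, 46 uM top final) plus 4 ng/ml IFN-beta, luminescence from lytic HiBiT detection was measured. HLA-B*08:01 in C25cl48 myoblasts carried an endogenous C-terminal HiBiT tag; medium lacked dexamethasone.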

The nature of assay [2]: qHTS for inhibitors of adenylyl cyclases using a fission yeast platform: a pilot screen against the NCATS LOPAC library (AID 1347410).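 Also: plate controls were DMSO vehicle for no effect and DPI positive control for full effect.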 The procedure, abridged: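 GFP from fbp1-GFP reporter, read by Acumen laser cytometry, indicates AC inhibition in fission yeast expressing AC9, GNAS and PDE4D2. Cells grown 18 h in the dark at 30C with compounds, final up to 57 uM.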
In general terms: In qHTS, concentration-response curves come from the screen itself.

For assay [3], the target named is Calcium and integrin-binding protein 1 (Homo sapiens) (UniProt Q99828). As to the kind of experiment: Validation qHTS for Identification of Calcium Integrin Binding protein 1 (CIB1) Competitor (AID 1508618). Also: % is scaled to controls: 0 for no effect and ±100 for the full control effect. Put shortly:
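CIB1-GST (1 uM final) in 5 mM HEPES pH 7.4, 125 mM NaCl, 5 mM CaCl2, 0.01% Tween20 was preincubated 15 min at room temperature with compound (up to 114 uM), then FITC-alphaIIb peptide (100 nM) added for 15 min; fluorescence polarization read.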

Assay [4] shares this target. As to the kind of experiment: Primary qHTS for Identification of Calcium Integrin Binding Protein 1 (CIB1) Competitor (AID 1508620).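 Also: GST tagged CIB1 binding a fluorescein labelled alphaIIb integrin peptide tracer; top concentration of the series differs between compounds; % is scaled to controls: 0 for no effect and ±100 for the full control effect.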 Put shortly:
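CIB1-GST (1 uM final) and compound incubated 15 min at room temperature before adding FITC-alphaIIb peptide tracer (100 nM final). Competition for binding read by fluorescence polarization (ex 480, em 540) after another 15 min at room temperature.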

Assay [5] is described as follows: qHTS to identify inhibitors of the type 1 interferon - major histocompatibility complex class I in skeletal muscle: primary screen against the NCATS Pharmaceutical Collection (AID 1347407).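 Also: luminescence of HiBiT knocked into endogenous HLA-B as interferon-induced MHC class I level.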 Also: potency is read from the fitted curve at half-maximal effect. The procedure, abridged: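 Compounds […] were added to CRISPR-engineered HLA-B-HiBiT C25cl48 human myoblasts with 4.0 ng/ml IFN-beta. After 24 hrs at 37 C, cells were lysed and HiBiT luminescence measured.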

Assay [6] addresses Protein phosphatase 1D (Homo sapiens) (UniProt O15297). As to the kind of experiment: RapidFire Mass Spectrometry qHTS Assay for Modulators of WT P53-Induced Phosphatase 1 (WIP1) (AID 1347424).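 Also: amount of dephosphorylated VEPPL-S-QETFS peptide product formed by WIP1.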 Also: potency is read from the fitted curve at half-maximal effect.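 As to activity change, negative = inhibition: series mostly up to about 63 µM; plate controls were DMSO wells for no effect and GSK830371 inhibitor control at 10 µM for full effect.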 Put shortly:
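RapidFire mass spectrometry measured dephosphorylated peptide after 5 min room-temperature reaction of 2 uM VEPPL-pS-QETFS with 10 nM WIP1 (50 mM Tris-HCl pH 7.5, 30 mM MgCl2, 0.1 mM EGTA, BSA), following 1 hr compound preincubation; 1 uM isotope-labelled product standard.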

Assay [7] has the same target. As to the kind of experiment: Rhodamine-PBP qHTS Assay for Modulators of WT P53-Induced Phosphatase 1 (WIP1) (AID 1347425). Also: % of control where 0% means no effect. Put shortly:
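Read-out: Rhodamine-PBP fluorescence (ex 525/em 598 nm) for released Pi, read each minute for 11 min after adding 10 uM VEPPL-pS-QETFS; signal taken as f1 minus pre-substrate f0. Enzyme 5 nM WIP1 with 1 hr room-temperature compound preincubation.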

Assay [8] can be described thus: Primary qHTS for inhibitors of La Crosse Virus (LACV) - induced cell death in SH-SY5Y cells (AID 1508616).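 Also: top concentration of the series differs between compounds; 0% = infected DMSO wells and 100% = uninfected DMSO wells; higher means more rescue of cells from virus-induced death.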 Put shortly: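 Rescue of virus-induced death was read as ATPLite luminescence after 6 days at 37C, scaled between DMSO wells with LACV and without virus. Cells were SH-SY5Y, 6000/well, infected at 0.01 MOI after compound addition.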
A short description of assay [9]: Validation qHTS assay for inhibitors of Activation Induced Cytidine Deaminase (AID): UDG Counterscreen signal (AID 1347427). Also: 0% is about no effect. Put shortly: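 Fluorescence at 560 nm excitation, 665 nm emission reports UDG signal after 250 mM NaOH (2x) addition and 30 min. Enzymes (AID 1 uM, UDG 2 U/mL, at 4/3x) preincubated 10 min with compound, then 4 h with 4x 250 nM DJC20/DJC23 substrate at room temperature.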

For assay [10], the target named is Single-stranded DNA cytosine deaminase (Homo sapiens) (UniProt Q9GZX7). As to the kind of experiment: Validation qHTS assay for inhibitors of Activation Induced Cytidine Deaminase (AID): AID signal (AID 1347429). Also: % is scaled to controls: 0 for no effect and ±100 for the full control effect. Put shortly: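 Compounds (final up to 114 uM) preincubated with AID plus UDG; 250 nM DJC20/DJC23 substrate mix (4x stock) added, 4 hr at room temperature, then NaOH, 30 min. Read 1 fluorescence at 540 nm excitation, 590 nm emission.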

The nature of assay [11]: qHTS to identify inhibitors of the type 1 interferon - major histocompatibility complex class I in skeletal muscle: primary screen against the NCATS Mechanism Interrogation Plate v5.0 (MIPE) Libary (AID 1347411).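 Also: plate controls were vehicle for no effect and reference inhibitor for full effect; nearly all actives have a fitted effect of over 65% in size.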 The procedure, abridged:
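Luminescence from CRISPR HiBit-tagged endogenous HLA-B in human myoblasts reported MHC class I level after 24 h of IFN-beta (4 ng/ml) plus compound. Compounds ran as 11-point 1:3 series, top 46 uM final.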

In assay [12] the target is Calcium and integrin-binding protein 1 (Homo sapiens) (UniProt Q99828). As to the kind of experiment: Confirmatory qHTS for Identification of Calcium Integrin Binding Protein 1 (CIB1) Competitor (AID 1508617). Also: potency is read from the fitted curve at half-maximal effect; nearly all actives have a fitted effect of over 65% in size. Conditions: CIB1 binding competition assay, biochemical qHTS. Put shortly: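 Fluorescence polarization competition: CIB1-GST (1 uM final) in 5 mM HEPES pH 7.4, 125 mM NaCl, 5 mM CaCl2, 0.01% Tween20 preincubated 15 min RT with compound (up to 114 uM), then FITC-alphaIIb peptide (100 nM) added, 15 min RT.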

A number with no mark means an inactive call. Records with an inconclusive call do not appear. The source made the active and inactive calls. Calls follow the shape of the dose curve; as a rule, active = well fitted curve in the direction sought with a large enough effect; inconclusive = small, poorly fitted or top-dose-only effect, or another doubt; inactive = no such curve, though single readings can be large; an effect the other way counts as inactive or inconclusive.

Sequence of Calcium and integrin-binding protein 1 (Homo sapiens) (Q99828 whole entry, looked up): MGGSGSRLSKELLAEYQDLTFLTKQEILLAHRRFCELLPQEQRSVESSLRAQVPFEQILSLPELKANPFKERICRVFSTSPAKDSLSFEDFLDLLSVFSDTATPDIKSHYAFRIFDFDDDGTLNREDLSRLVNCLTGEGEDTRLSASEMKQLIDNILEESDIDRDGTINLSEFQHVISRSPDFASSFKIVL
Sequence of Protein phosphatase 1D (Homo sapiens) (O15297 whole entry, looked up): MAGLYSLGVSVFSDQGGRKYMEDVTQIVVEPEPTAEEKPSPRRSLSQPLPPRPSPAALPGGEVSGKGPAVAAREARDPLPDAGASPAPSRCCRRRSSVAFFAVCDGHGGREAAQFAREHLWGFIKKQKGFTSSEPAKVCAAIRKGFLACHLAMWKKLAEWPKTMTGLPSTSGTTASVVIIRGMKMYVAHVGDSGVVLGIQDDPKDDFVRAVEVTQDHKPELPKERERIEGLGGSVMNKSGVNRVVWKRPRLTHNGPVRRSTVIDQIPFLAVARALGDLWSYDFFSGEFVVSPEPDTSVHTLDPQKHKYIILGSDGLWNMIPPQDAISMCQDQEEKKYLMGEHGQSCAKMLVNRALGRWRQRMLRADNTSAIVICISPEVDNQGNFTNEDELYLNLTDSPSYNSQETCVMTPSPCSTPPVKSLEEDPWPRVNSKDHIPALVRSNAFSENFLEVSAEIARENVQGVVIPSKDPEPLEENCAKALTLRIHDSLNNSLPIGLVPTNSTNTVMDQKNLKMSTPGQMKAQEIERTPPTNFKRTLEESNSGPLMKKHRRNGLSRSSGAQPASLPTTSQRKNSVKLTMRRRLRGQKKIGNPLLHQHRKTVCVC
Sequence of Single-stranded DNA cytosine deaminase (Homo sapiens) (Q9GZX7 whole entry, looked up): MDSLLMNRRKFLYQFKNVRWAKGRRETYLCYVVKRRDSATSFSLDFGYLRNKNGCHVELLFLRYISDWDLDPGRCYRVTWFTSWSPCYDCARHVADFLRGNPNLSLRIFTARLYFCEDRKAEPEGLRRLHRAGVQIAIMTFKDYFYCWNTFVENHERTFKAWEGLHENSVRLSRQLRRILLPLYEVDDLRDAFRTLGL

As for `Brc1cc2c(cc1[C@H]1Nc3ccccc3[C@H]3C=CC[C@H]31)OCO2`, the Potency entry in assay [1] was “inactive”. Also, the outcome in [2] and in [3] was inactive.
`CCCC(CCC)C(=O)OC1CC2CCC(C1)[N+]2(C)C` (configuration not stated): the Potency result in assay [1] was “inactive”. Besides, the outcome in assay [2] and in [3] was inactive.
Regarding `O=C(CCSCc1ccco1)NNC(=O)N1Cc2ccccc2Oc2ccc(Cl)cc21`, the Potency entry in assay [1] was “inactive”. In addition, the outcome in assay [2] and in [3] was inactive.
Consider `COc1ccc(C(=O)/C(Cc2cc(OC)c(OC)c(OC)c2)=C(\C(=O)O)c2ccc3c(c2)OCO3)cc1`, for which the Potency in [1] is 14.1 µM (active). Besides, the molecule was called inactive in [2] and in assay [3].
Regarding `CS(=O)(=O)c1ccc(-n2nc(C(F)(F)F)cc2-c2ccc(F)cc2)cc1`, the Potency entry in assay [1] and in [4] was “inactive” each time. In addition, the molecule was classed as inactive in assay [2] and in assay [3].
For the molecule `CCCCCCCCCCCCCCCCCC(=O)O`, the Potency result in [5], in assay [6] and in assay [8] was “inactive” throughout. For the same molecule, the molecule was called inactive in assay [7].
`CCNc1nc2c(ncn2[C@H]2C[C@H](O)[C@@H](CO)O2)c(=O)[nH]1`: the Potency entry in assay [1] and in assay [4] was “inactive” each time. In addition, the result in assay [2] and in [3] was inactive.
Take `CC(=O)c1ccc(OCC(=O)N2CCCCC2)cc1`: the Potency entry in assay [5], in [6], in [8] and in assay [4] was “inactive” each time. Moreover, the molecule was classed as inactive in assay [7].
On to `O=C(Nc1ccc(C(=O)O)c(O)c1)c1ccccc1`, for which the Potency entry in assay [5], in assay [6], in assay [8] and in [4] was “inactive” in each case. For the same molecule, the outcome in [7] was inactive.
With `CCCCCCCCCCCC(=O)[O][Sn]([CH2]CCC)([CH2]CCC)[O]C(=O)CCCCCCCCCCC`, the Potency result in [5], in assay [6], in assay [8] and in [4] was “inactive” each time.
As for `CCOc1ccc2nc(S(N)(=O)=O)sc2c1`, the Potency entry in assay [5], in assay [6] and in assay [4] was “inactive” each time. In addition, the molecule was classed as inactive in assay [7].
For the molecule `CCCCCCOc1ccccc1C(N)=O`, the Potency result in [5], in assay [6], in assay [8] and in assay [4] was “inactive” in each case. For the same molecule, the molecule was called inactive in assay [7].
Turning to `Cn1cc(C2=C(c3ccc(Cl)cc3Cl)C(=O)NC2=O)c2ccccc21`, the Potency result in assay [1], in [9], in [10] and in assay [8] was “inactive” throughout. In addition, the outcome in assay [3] was inactive.
`Cc1c(C(=O)O)c(O)cc2c1C(=O)c1c(O)c([C@@H]3O[C@H](CO)[C@@H](O)[C@H](O)[C@H]3O)c(O)c(O)c1C2=O`: the Potency entry in assay [5], in assay [6], in [8] and in assay [4] was “inactive” each time. In addition, the molecule was called inactive in assay [7].
Take `CC(C)OC(=O)c1cc(C(=O)OC(C)C)cc([N+](=O)[O-])c1`: the Potency entry in assay [5], in assay [6], in assay [8] and in assay [4] was “inactive” throughout. Further, in assay [7], the molecule was called inactive.
Turning to `Fc1ccc2[nH]c(CN3CCN(c4ccccn4)CC3)cc2c1`, the Potency result in [1] and in [4] was “inactive” throughout. In addition, the molecule was called inactive in assay [2] and in assay [3].
As for `C[N+]1(C)[C@@H]2CC(OC(=O)[C@H](CO)c3ccccc3)C[C@H]1[C@@H]1O[C@@H]12` (some centres not stated), the Potency result in assay [5], in assay [11], in [8] and in [4] was “inactive” each time. The result in [7] was inactive.
In the case of `O=C(O)Cc1ccc2c(c1)C(=O)c1ccccc1CO2`, the Potency result in assay [5], in assay [6], in [8] and in [4] was “inactive” each time. Moreover, in assay [7], the molecule was classed as inactive.
`Nc1ccc(C(=O)O)c(O)c1`: the Potency entry in [5], in assay [6], in [8] and in [4] was “inactive” each time. Also, the outcome in assay [7] was inactive.
With `COC(=O)c1nc(Cl)c(Cl)nc1N`, in assay [5], the Potency was 10.5 µM (active). The Potency result in assay [6] and in assay [4] was “inactive” each time. Also, the call in assay [7] was inactive.
Turning to `C/C(=N\O)c1ccc(OCC(=O)N2CCCCC2)cc1`, the Potency entry in assay [5], in assay [6], in assay [8] and in [4] was “inactive” in each case. In addition, the outcome in assay [7] was inactive.
As for `O=C(Nc1ccc2[nH]ncc2c1)C1CCC1`, the Potency entry in assay [1] and in assay [4] was “inactive” throughout. Further, the molecule was called inactive in [2] and in assay [3].
Turning to `COc1ccnc2c1CCCCC2S(=O)c1nc2ccccc2[nH]1` (configuration not stated), the Potency entry in assay [5], in assay [6] and in assay [8] was “inactive” each time. Moreover, the molecule was called inactive in assay [7].
For the molecule `O=[N+]([O-])c1ccc(CNc2nc(NCc3cccc(C(F)(F)F)c3)nc3nc[nH]c23)cc1`, the Potency entry in assay [1] and in assay [4] was “inactive” in each case. Further, the molecule was classed as inactive in assay [2] and in assay [3].
Take `CCCCCCCCCCCCCCCC(=O)OC(C)C`: the Potency result in assay [5], in assay [6], in assay [8] and in assay [4] was “inactive” in each case. For the same molecule, the call in assay [7] was inactive.
For the molecule `CCCCCCCC/C=C/C(=O)O`, the Potency entry in assay [5], in [6], in assay [8] and in [4] was “inactive” throughout. Also, the molecule was called inactive in [7].
Turning to `NCCO`, the Potency entry in assay [5], in assay [6] and in assay [4] was “inactive” in each case. For the same molecule, the molecule was classed as inactive in [7].
With `O=C(OCc1ccccc1)c1ccccc1`, the Potency result in assay [5], in assay [6] and in assay [8] was “inactive” in each case. Also, in [7], the molecule was classed as inactive.
In the case of `Cc1ccc(O)c(-n2nc3ccccc3n2)c1`, the Potency entry in assay [5], in assay [6] and in [4] was “inactive” throughout. Besides, the call in [7] was inactive.
Take `CC(C(=O)O)c1ccc(C(=O)c2cccs2)cc1` (configuration not stated): the Potency result in [5], in assay [6] and in assay [4] was “inactive” in each case. For the same molecule, the molecule was called inactive in assay [7].
With `Nc1ccc(O)c([N+](=O)[O-])c1`, the Potency entry in assay [5] and in [8] was “inactive” throughout. In addition, the Potency is 35.5 µM (active) in [6] and 50.1 µM (active) in [12].
With `O=C(O)Cc1cccc(-c2cc(CCCCCCc3ccc(O[C@H]4O[C@H](CO)[C@@H](O)[C@H](O)[C@@H]4O)c(-c4cccc(CC(=O)O)c4)c3)ccc2O[C@H]2O[C@H](CO)[C@@H](O)[C@H](O)[C@@H]2O)c1`, the activity change, negative = inhibition in [5] is -3.38% [at 0.727 µM]; in assay [6], -6.57% [at 0.505 µM]; in assay [7], -0.323% [at 0.575 µM]; in [4], -8.49% [at 1.07 µM]. Moreover, the activity change in [8] was -19% [at 0.0343 µM].

(Values after PubChem BioAssay (NCATS).)
